Test results reported in the supplement of paper PMC6555819.

Key:
Assay in all cases: PBM binding z-score (relative to random genomic background probes); higher = stronger binding; sequences stand for … in GC…GCGATTGACAGCGTAGAATGAAGG
[1] = tested on: PPARg:RXRa IVT, anti-PPARg (NR concentration 270 nM, RXRa partner concentration 90 nM)
How it was run: (§1)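 Each nuclear receptor dimer, without ligand, was incubated for 1 h on custom Agilent 4×180K protein-binding microarrays. Binding was detected with antibodies against each partner (one per run), and scanned fluorescence was regression-normalized. The binding z-scores are referenced to random human genomic background probes.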

[2] = tested on: PPARg DBDmut:RXRa IVT, anti-PPARg (DBD mutation: PPARg1 K132A/R137A, NR concentration 270 nM, RXRa partner concentration 90 nM)
How it was run: as §1

[3] = tested on: PPARg DBDmut IVT, anti-PPARg (DBD mutation: PPARg1 K132A/R137A, NR concentration 270 nM)
How it was run: as §1

[4] = tested on: PPARg homodimer (NR concentration 180 nM)
How it was run: as §1

[5] = tested on: PXR:RXRa (NR concentration 270 nM, RXRa partner concentration 90 nM)
How it was run: as §1

[6] = tested on: PXR homodimer (NR concentration 270 nM)
How it was run: as §1

[7] = tested on: RARa:RXR (NR concentration 270 nM, RXRa partner concentration 90 nM)
How it was run: as §1

[8] = tested on: RARa homodimer (NR concentration 270 nM)
How it was run: as §1

[9] = tested on: RARb:RXRa (NR concentration 270 nM, RXRa partner concentration 90 nM)
How it was run: as §1

[10] = tested on: RARb homodimer (NR concentration 270 nM)
How it was run: as §1

Sequence | PBM binding z-score [1] | PBM binding z-score [2] | PBM binding z-score [3] | PBM binding z-score [4] | PBM binding z-score [5] | PBM binding z-score [6] | PBM binding z-score [7] | PBM binding z-score [8] | PBM binding z-score [9] | PBM binding z-score [10]
AGAATGAGGTCAAGATCAGGGAAACAGAATACAT | 6.55 | 2.94 | 2.9 | 3.03 | 4.67 | 1.43 | 5.28 | 1.39 | 5.21 | 3.8
CCTACTGGACCAAGGTCATTGATCAGTCAAAGCA | 2.23 | 0.0744 | 0.144 | 2.59 | 3.88 | 1.96 | 3.91 | 0.91 | 3.23 | 3.4
CGTCAAAGGTCAAGGTCAGTGAAAGAGACTCGAA | 6.36 | 3.41 | 4.07 | 6.26 | 6.26 | 1.8 | 6.98 | 4.06 | – | 5.34
CCTTACGGGTCACTCCAGGTCATAGCATCGGAGT | 4.39 | -0.278 | -0.144 | 2.14 | 6.17 | 1.15 | 4.49 | 0.835 | 4.25 | 4.42
CCAACTGGGCCAAAAAGGTCATTGATGCCGATAA | 3.89 | -0.199 | -0.68 | 2.84 | 4.6 | 3 | 4.65 | 1.31 | 3.94 | 4.36
CCTTACGGGTTACTCCAGGTTATAGCATCGGAGT | 0.994 | 0.298 | -0.838 | 0.398 | 2.52 | 0.558 | 1.68 | 0.599 | 1.02 | 0.561
CGTCAAAGGTCAGAGAGGTCAGTGAATGCCGAGT | 5.36 | 0.83 | 0.0737 | 5.81 | 6.7 | 12.3 | – | 5.86 | – | 6.19
TGTCAAAGTTCAAAGGTGACGTAAGTATCCACAC | 5.07 | 1.7 | 1.53 | 5.33 | 6.34 | 5.43 | – | 2.52 | 5.36 | 4.05
CGTCCAAGGTCACGGTCAGTGAAAGAGACTCGAA | 5.66 | 1.95 | 0.958 | 4.68 | 4.93 | 0.843 | 6.25 | 2.14 | – | 4.71
CCTACTGGGCCATTCAGAGGGCATTGATCATATG | 3.43 | -0.276 | -0.131 | 0.0332 | – | -0.0942 | 0.0322 | -0.556 | 1.09 | 1.27
CAAAATAGGTCACCGGAAGGTCAAAGTCCGCATG | 8.01 | 1.87 | 1.44 | 8.87 | 6.56 | 1.96 | 8.2 | 4.27 | – | 5.89
GCTGCTAGGTCAACTGATGGTCAACTAAAGCTCG | 4.19 | -0.672 | 0.0374 | 2.3 | 2 | -0.565 | – | 0.323 | 4.29 | 3.7
ATATGTAGGTTAACTGGGGTCATTCAGACTAGGC | 7.34 | 1.81 | 2.42 | 1.95 | – | 5.25 | 5.93 | 1.61 | 3.55 | 4.28
CTCGAAAGGTCATGCTCAGGTGAGTATACCAAAC | 4.89 | 1.38 | 0.849 | 3.71 | 5.91 | 0.752 | 6.85 | 2.27 | – | 5.14
GGAACGAGGGCATTCGAGTTCATAGCATGGCGAT | 2.61 | 0.143 | -0.584 | 0.888 | – | 14 | 2.84 | -0.506 | 2.75 | 2.4
CCTTAAGGGTCACGAGGTTATAGCACGACGAGCG | 5.81 | 1.74 | 1.89 | 4.47 | 5.46 | 0.279 | 6.79 | 1.6 | – | 5.02
ATCGAAAGGTCAACGAGGTGAGTATACACCGTTT | 5.68 | 2.78 | 3.38 | 5.17 | 6 | 5.16 | 6.61 | 3.85 | – | 5.51
ATATGTAGGTTATCTGGGGTCATTCAGACTAGGC | 6.58 | 2.87 | 2.04 | 3.42 | – | 6.37 | 5.95 | 1.76 | 3.16 | 3.97
AGAATGGGGTTATACGTAGATCAGGGAAGAAAGT | 2.95 | 2.51 | 1.53 | 1.86 | 2.56 | 1.48 | – | 1.54 | 1.93 | 1.67
CGTCAAAGGTCAATGCTAGGTCAGTGAAAGCATT | 6.13 | 2.05 | 0.936 | 5.64 | 5.96 | 1.66 | 6.85 | 2.5 | – | 5.56
CCGACGGGGGCAAAGGTTACCATACTCAGTACGA | 5.25 | 2.34 | 3.31 | 2.4 | 5.31 | 0.704 | – | 0.677 | 3.84 | 3.21
ATCGAAAGGTCATGAGGTGAGTATACAGAAAGGC | 5.59 | 2.8 | 3 | 4.69 | 5.71 | 0.933 | – | 3.7 | – | 5.04
CAAACTAGGTCACGAGAGGTCAAAGTCGAATGAC | 9.18 | 3.71 | 4.06 | 5.24 | – | 3.95 | 7.58 | 2.65 | 5.51 | 5.6
CAAAATAGGTCAAAGGTCAAAGTCGAGCCAACCA | 8.59 | 3.03 | 1.57 | 4.96 | 7.32 | 2.02 | 9.14 | 3.71 | – | 5.5
TATACAGGGTCAAAGGCCAAAGTACGAATGTCGA | 5.37 | 2.17 | 1.63 | 4.71 | 5.05 | 0.969 | – | 1.74 | 4.76 | 3.7
CAAAATAGGTCACAGAGGTCAAAGTCCGTGCGTA | 8.25 | 1.92 | 1.23 | 4.67 | 6.99 | 10.7 | 7.81 | 1.88 | – | 5.93
CAAACTAGGTCAAAAGGTCAAAGTCCGCTTCCCG | 8.17 | 1.83 | 1.09 | 7.65 | 6.71 | 2.96 | – | 5.47 | – | 6.38
